Measured values published in PubChem BioAssay.
For some of these results: Results with a measured potency or affinity are listed apart. Activity calls are given as the source filed them. Unless noted, how the calls were made is not given here.

Tests used:
[1] = antimalarial activity against Dd2 strain (AID 2302;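 active means growth inhibition above 50% at the single 2 µM test dose, taken to imply half-maximal potency below 2 µM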;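 further: 0% = DMSO untreated growth and 100% = chloroquine plus artemisinin killed control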); settings: P. falciparum Dd2 in RBCs, LDH growth readout, 72 h; at 2 µM; active compounds read high
[2] = HepG2 cytotoxicity, primary screen, cytotoxicity control for P. falciparum antimalarial project, cell-based, ATP luminescence (AID 2303;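 active means inhibition above 50%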;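 further: 0% = DMSO wells and 100% = digitonin-killed cells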); settings: HepG2 viability, 24-48 h, at 10 µM, active compounds read high
[3] = biological target: L-lactate dehydrogenase (Plasmodium falciparum (isolate CDC / Honduras)) (UniProt Q27743); experiment: PfLDH activity inhibition – cell lysate, 3D7 strain, counter-screen for P. falciparum growth inhibition project (AID 2304);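 further: 0% = vehicle and 100% = reference inhibitor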; settings: P. falciparum 3D7 crude extract, LDH APAD/NBT absorbance; at 2 µM; active compounds read high
[4] = inhibition of 3D7 malaria parasite growth – strain 3D7 (AID 2306);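 further: 0% = DMSO wells and 100% = chloroquine plus artemisinin control wells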; settings: P. falciparum 3D7 erythrocytic growth, LDH absorbance, 72 h; at 2 µM; active compounds read high
[5] = biological target: Calcium-dependent protein kinase 1 (Plasmodium falciparum (isolate 3D7)) (UniProt P62344); experiment: PfCDPK1 kinase inhibitors, biochemical, TCAMS library (AID 1159585; cut-off not given, nearly all actives have IC50 up to about 0.98 µM;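 further: inhibitors leave more ATP so luminescence rises with inhibition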); settings: recombinant PfCDPK1, Kinase-Glo ATP depletion luminescence
[6] = biological target: Plasmodium falciparum protein kinase 6 (PK6, PF3D7_1337100) (UniProt Q8IDW1); experiment: PfPK6 kinase inhibitors, biochemical, TCAMS library (AID 1159586); settings: recombinant PfPK6, Kinase-Glo ATP depletion luminescence
[7] = biological target: Protein kinase 7 (PK7), Plasmodium falciparum 3D7 (PF3D7_0213400) (UniProt Q7YTF7); experiment: inhibition of Plasmodium PK7 catalytic activity – biochemical, TCAMS antimalarial set, Kinase-Glo luminescence (AID 1159587); settings: recombinant PfPK7, Kinase-Glo ATP depletion luminescence
[8] = biological target: Calcium-dependent protein kinase 4 (Plasmodium falciparum (isolate 3D7)) (UniProt Q8IBS5); experiment: PfCDPK4 kinase inhibitors, biochemical, TCAMS library (AID 1159588; cut-off not given, nearly all actives have IC50 up to about 0.91 µM); settings: recombinant PfCDPK4, Kinase-Glo ATP depletion luminescence
Sequence of Calcium-dependent protein kinase 4 (Plasmodium falciparum (isolate 3D7)) (Q8IBS5 whole entry, looked up): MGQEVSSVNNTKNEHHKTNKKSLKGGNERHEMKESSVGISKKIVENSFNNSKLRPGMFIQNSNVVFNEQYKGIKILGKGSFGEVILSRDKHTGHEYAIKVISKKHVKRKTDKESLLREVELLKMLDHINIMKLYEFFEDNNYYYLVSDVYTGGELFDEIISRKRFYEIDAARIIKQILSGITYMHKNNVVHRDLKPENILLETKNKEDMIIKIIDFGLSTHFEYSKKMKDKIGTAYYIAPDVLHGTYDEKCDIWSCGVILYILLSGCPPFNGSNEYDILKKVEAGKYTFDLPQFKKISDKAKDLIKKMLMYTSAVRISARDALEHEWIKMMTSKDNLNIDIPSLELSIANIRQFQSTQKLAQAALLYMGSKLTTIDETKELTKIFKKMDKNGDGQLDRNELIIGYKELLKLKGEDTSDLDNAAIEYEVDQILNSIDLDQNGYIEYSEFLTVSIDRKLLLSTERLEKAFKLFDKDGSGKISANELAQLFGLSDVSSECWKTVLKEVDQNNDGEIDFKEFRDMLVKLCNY

Sequence of L-lactate dehydrogenase (Plasmodium falciparum (isolate CDC / Honduras)) (Q27743 whole entry, looked up): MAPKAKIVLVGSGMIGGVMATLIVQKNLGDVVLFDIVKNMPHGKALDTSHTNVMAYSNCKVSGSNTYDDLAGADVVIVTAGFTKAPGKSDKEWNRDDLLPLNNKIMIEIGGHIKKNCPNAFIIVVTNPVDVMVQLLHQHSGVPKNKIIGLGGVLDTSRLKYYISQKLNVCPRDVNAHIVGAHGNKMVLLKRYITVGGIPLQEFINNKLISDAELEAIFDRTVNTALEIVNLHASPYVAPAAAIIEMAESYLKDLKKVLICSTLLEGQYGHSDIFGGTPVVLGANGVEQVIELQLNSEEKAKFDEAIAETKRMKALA
Sequence of Calcium-dependent protein kinase 1 (Plasmodium falciparum (isolate 3D7)) (P62344 whole entry, looked up): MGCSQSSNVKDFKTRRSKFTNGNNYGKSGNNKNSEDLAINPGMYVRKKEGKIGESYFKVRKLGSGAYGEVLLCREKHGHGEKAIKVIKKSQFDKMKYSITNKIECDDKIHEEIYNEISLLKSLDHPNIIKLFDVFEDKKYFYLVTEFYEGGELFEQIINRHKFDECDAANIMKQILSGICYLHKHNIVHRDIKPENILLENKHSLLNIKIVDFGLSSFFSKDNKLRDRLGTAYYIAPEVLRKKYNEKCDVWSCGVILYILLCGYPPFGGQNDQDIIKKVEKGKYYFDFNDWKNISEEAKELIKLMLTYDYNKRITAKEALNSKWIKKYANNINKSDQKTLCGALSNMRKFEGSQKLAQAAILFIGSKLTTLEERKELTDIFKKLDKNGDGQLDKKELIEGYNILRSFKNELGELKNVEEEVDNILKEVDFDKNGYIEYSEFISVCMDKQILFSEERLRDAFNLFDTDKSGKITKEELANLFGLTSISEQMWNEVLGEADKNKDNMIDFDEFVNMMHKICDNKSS
Sequence of Protein kinase 7 (PK7), Plasmodium falciparum 3D7 (PF3D7_0213400) (Q7YTF7 1-343): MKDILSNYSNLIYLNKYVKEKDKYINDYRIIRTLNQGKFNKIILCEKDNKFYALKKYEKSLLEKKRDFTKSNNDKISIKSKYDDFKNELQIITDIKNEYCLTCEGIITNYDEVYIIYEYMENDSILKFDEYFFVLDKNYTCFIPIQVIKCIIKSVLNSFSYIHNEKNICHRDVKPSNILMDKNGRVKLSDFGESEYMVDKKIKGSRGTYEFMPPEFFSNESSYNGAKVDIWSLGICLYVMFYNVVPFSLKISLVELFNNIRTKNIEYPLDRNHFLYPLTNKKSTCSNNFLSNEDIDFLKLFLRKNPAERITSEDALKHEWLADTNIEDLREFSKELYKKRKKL
Sequence of Plasmodium falciparum protein kinase 6 (PK6, PF3D7_1337100) (Q8IDW1 1-305): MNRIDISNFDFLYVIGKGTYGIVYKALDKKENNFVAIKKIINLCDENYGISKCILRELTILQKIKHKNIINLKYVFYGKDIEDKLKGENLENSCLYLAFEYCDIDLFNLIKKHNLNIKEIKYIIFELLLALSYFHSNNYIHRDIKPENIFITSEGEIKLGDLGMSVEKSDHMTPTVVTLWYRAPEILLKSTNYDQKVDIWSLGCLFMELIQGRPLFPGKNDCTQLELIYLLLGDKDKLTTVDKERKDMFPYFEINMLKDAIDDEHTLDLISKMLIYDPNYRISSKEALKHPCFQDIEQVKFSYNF

CN(C)CCOc1ccc(-n2c(-c3nonc3N)nc3cncc(-c4ccc(F)cc4)c32)cc1
inactive: growth inhibition [1] 7% | inhibition [2] 10% | inhibition [3] 5% | outcome [5] | outcome [6] | outcome [7] | outcome [8]
active: growth inhibition [4] 97%

NC(N)=Nc1ccc(OCCCCCOc2ccc(N=C(N)N)cc2)cc1
inactive: inhibition [2] 12% | inhibition [3] -1% | outcome [5] | outcome [6] | outcome [7] | outcome [8]
active: growth inhibition [1] 100% | growth inhibition [4] 99%

Cc1ccc(NS(=O)(=O)c2ccc(C(C)N3CCC(N4CCCCC4)CC3)cc2)cc1C (stereo not drawn)
inactive: inhibition [3] -2% | outcome [5] | outcome [6] | outcome [7] | outcome [8]
active: growth inhibition [1] 82% | inhibition [2] 66% | growth inhibition [4] 97%

Cc1cc(=O)[nH]c(-n2nc(C)cc2NC(=O)C(c2ccccc2)c2ccccc2)n1
inactive: inhibition [2] 31% | inhibition [3] -1% | outcome [5] | outcome [6] | outcome [7] | outcome [8]
active: growth inhibition [1] 77% | growth inhibition [4] 96%

COc1ccc2cc(C(=O)NC3CCC(CCN4CCc5cc(C#N)ccc5C4)CC3)[nH]c2c1 (stereo not drawn)
active: growth inhibition [4] 88%
inactive: growth inhibition [1] -1% | inhibition [2] 9% | inhibition [3] -10% | outcome [5] | outcome [6] | outcome [7] | outcome [8]

CCOc1ncccc1CN1CCC(N2CCc3cc(NC(=O)c4cc(C)on4)ccc32)C1 (stereo not drawn)
inactive: inhibition [2] -3% | inhibition [3] -1% | outcome [5] | outcome [6] | outcome [7] | outcome [8]
active: growth inhibition [1] 96% | growth inhibition [4] 89%

Nc1c(Cl)cc(C(O)CNCCCCCOCCCc2ccc3ncccc3c2)cc1Cl (stereo not drawn)
inactive: inhibition [2] 24% | inhibition [3] -8% | outcome [5] | outcome [6] | outcome [7] | outcome [8]
active: growth inhibition [1] 77% | growth inhibition [4] 96%

O=C(O)c1ccc(OCOCOc2ccc(C(=O)O)c(O)c2)cc1O
active: growth inhibition [4] 99%
inactive: growth inhibition [1] 0% | inhibition [2] -2% | inhibition [3] 6% | outcome [5] | outcome [6] | outcome [7] | outcome [8]

O=S(=O)(NCCN1CCCC1)c1ccc(-c2cccc(CNCc3ccc(F)cc3)c2)s1
inactive: inhibition [2] 48% | inhibition [3] 4% | outcome [5] | outcome [6] | outcome [7] | outcome [8]
active: growth inhibition [1] 50% | growth inhibition [4] 99%

CC1(C)N=C(N)N=C(N)N1OCCCSc1ccccc1
active: growth inhibition [1] 94% | inhibition [2] 69% | growth inhibition [4] 93%
inactive: inhibition [3] 0% | outcome [5] | outcome [6] | outcome [7] | outcome [8]

NC(=NCCc1ccccc1Cl)c1ccc2ccccc2c1
inactive: growth inhibition [1] 11% | inhibition [2] 25% | inhibition [3] -2% | outcome [5] | outcome [6] | outcome [7] | outcome [8]
active: growth inhibition [4] 88%

Cc1ccc(NC(=O)c2cccc(N3CCN(c4ccncc4)CC3)c2)cc1F
inactive: inhibition [2] 43% | inhibition [3] -1% | outcome [5] | outcome [6] | outcome [7] | outcome [8]
active: growth inhibition [1] 72% | growth inhibition [4] 101%

CCOC(=O)c1cc(Cl)cc(Cl)c1OCCCON1C(N)=NC(N)=NC1(C)C
active: growth inhibition [1] 97% | inhibition [2] 70% | growth inhibition [4] 93%
inactive: inhibition [3] -6% | outcome [5] | outcome [6] | outcome [7] | outcome [8]

CC1CCCCN1CCCNc1ncc2c(-c3ccc(NC(=O)Nc4cc(C(F)(F)F)ccc4F)c(F)c3)nn(C)c2n1 (stereo not drawn)
inactive: inhibition [2] 27% | inhibition [3] 2% | outcome [5] | outcome [6] | outcome [7] | outcome [8]
active: growth inhibition [1] 97% | growth inhibition [4] 101%

CCN(CC)CCN(Cc1ccc(-c2ccc(C(F)(F)F)cc2)cc1)C(=O)Cn1c(CCc2cccc(F)c2F)nc(=O)c2ccc(C)cc21
active: growth inhibition [1] 58% | growth inhibition [4] 99%
inactive: inhibition [2] 39% | inhibition [3] -2% | outcome [5] | outcome [6] | outcome [7] | outcome [8]

c1cc(CNCC2CCCO2)cc(-c2ccc(-c3nc4ccccc4[nH]3)s2)c1 (stereo not drawn)
active: growth inhibition [4] 95%
inactive: growth inhibition [1] 30% | inhibition [2] 8% | inhibition [3] -2% | outcome [5] | outcome [6] | outcome [7] | outcome [8]

CCN1CCN(c2cc(C)c3cc(NC(=O)c4ccc(N(CC)CC)cc4)ccc3n2)CC1
inactive: growth inhibition [1] 41% | inhibition [2] 38% | inhibition [3] 1% | outcome [5] | outcome [6] | outcome [7] | outcome [8]
active: growth inhibition [4] 95%

O=C(NC1CCC(N2CCC(O)(c3ccc(F)cc3)CC2)CC1)c1cc2ccccc2[nH]1 (stereo not drawn)
inactive: growth inhibition [1] 8% | inhibition [2] 9% | inhibition [3] -4% | outcome [5] | outcome [6] | outcome [7] | outcome [8]
active: growth inhibition [4] 94%

Cc1noc(NC(=O)c2sc3ccccc3c2O)c1C
inactive: inhibition [2] -12% | inhibition [3] 0% | outcome [5] | outcome [6] | outcome [7] | outcome [8]
active: growth inhibition [1] 50% | growth inhibition [4] 90%

COC(=O)c1ccc2nc(-c3cc(OC)c(O)c(C(=O)NC4CCN(Cc5ccccc5)CC4)c3)[nH]c2c1
active: growth inhibition [4] 85%
inactive: growth inhibition [1] -2% | inhibition [2] 8% | inhibition [3] 0% | outcome [5] | outcome [6] | outcome [7] | outcome [8]

Cc1ccc(C)c(-n2c(SCC(=O)Nc3ccc(C(N)=O)cc3)nnc2-c2cccc(Cl)c2)c1
active: growth inhibition [1] 91% | growth inhibition [4] 92%
inactive: inhibition [2] 6% | inhibition [3] 4% | outcome [5] | outcome [6] | outcome [7] | outcome [8]

COc1cc(NC(=O)N2CCc3ccc(OCCC4CCCN4C)cc32)cc(C(F)(F)F)c1 (stereo not drawn)
inactive: growth inhibition [1] 42% | inhibition [2] 5% | inhibition [3] 3% | outcome [5] | outcome [6] | outcome [7] | outcome [8]
active: growth inhibition [4] 101%

c1cc(-c2ccc(CNC3CCOCC3)cc2)cc(-c2nc3ccccc3[nH]2)c1
active: growth inhibition [1] 100% | growth inhibition [4] 100%
inactive: inhibition [2] 30% | inhibition [3] 3% | outcome [5] | outcome [6] | outcome [7] | outcome [8]

Cc1ccc(C2(C)CN(CCCOc3cccc(-c4ccc(C(=O)NC(C)C)cc4)c3)CCO2)cc1 (stereo not drawn)
inactive: inhibition [2] 15% | inhibition [3] 0% | outcome [5] | outcome [6] | outcome [7] | outcome [8]
active: growth inhibition [1] 89% | growth inhibition [4] 93%

c1ccc(Oc2ccc(Nc3ccnc4cc(-c5ccc(CN6CCCCC6)o5)ccc34)cc2)nc1
inactive: inhibition [2] 18% | inhibition [3] -4% | outcome [5] | outcome [6] | outcome [7] | outcome [8]
active: growth inhibition [1] 100% | growth inhibition [4] 101%

CCCC(C)n1ccc2c3c(N)nc(N)nc3ccc21 (stereo not drawn)
inactive: inhibition [3] -2% | outcome [5] | outcome [6] | outcome [7] | outcome [8]
active: growth inhibition [1] 91% | inhibition [2] 70% | growth inhibition [4] 94%

COc1ccc2c(NN=Cc3ccc(F)cc3)ccnc2c1
inactive: inhibition [2] 14% | inhibition [3] -4% | outcome [5] | outcome [6] | outcome [7] | outcome [8]
active: growth inhibition [1] 99% | growth inhibition [4] 100%

Cc1cccc(Nc2nccc(NCC(O)c3ccc(C(F)(F)F)cc3)n2)c1 (stereo not drawn)
inactive: inhibition [2] 11% | inhibition [3] 0% | outcome [5] | outcome [6] | outcome [7] | outcome [8]
active: growth inhibition [1] 54% | growth inhibition [4] 101%

CC(C)c1nc2c(N)nc(N)nc2nc1N
active: inhibition [2] 64% | growth inhibition [4] 84%
inactive: growth inhibition [1] -1% | inhibition [3] 2% | outcome [5] | outcome [6] | outcome [7] | outcome [8]

CSc1sc(NC(=O)Nc2cccc(C(F)(F)F)c2)cc1C#N
active: growth inhibition [4] 99%
inactive: growth inhibition [1] 46% | inhibition [2] 27% | inhibition [3] -1% | outcome [5] | outcome [6] | outcome [7] | outcome [8]

O=S(=O)(NCCN1CCCC1)c1ccc(-c2ccc(CNCc3ccsc3)cc2)cc1
active: growth inhibition [4] 95%
inactive: growth inhibition [1] 36% | inhibition [2] 44% | inhibition [3] -5% | outcome [5] | outcome [6] | outcome [7] | outcome [8]

Cc1cc(N[C@@H](Cc2ccccc2)C(=O)NC2CCCC2)nc(Nc2ccccc2)n1
active: growth inhibition [1] 82% | growth inhibition [4] 100%
inactive: inhibition [2] 3% | inhibition [3] 0% | outcome [5] | outcome [6] | outcome [7] | outcome [8]

CCC(CC)(CCC#N)CN(C[C@@H](O)[C@H](Cc1ccccc1)NC(=O)OC(C)(C)C)S(=O)(=O)c1ccc(OC)cc1
inactive: inhibition [2] -12% | inhibition [3] 0% | outcome [5] | outcome [6] | outcome [7] | outcome [8]
active: growth inhibition [1] 66% | growth inhibition [4] 82%

O=C(Nc1ccc(Cl)cc1F)N[C@H]1CCN(CCCCCNC(=O)[C@@H]2C[C@H]2c2ccc(Cl)c(Cl)c2)C1
active: growth inhibition [4] 87%
inactive: growth inhibition [1] -3% | inhibition [2] 29% | inhibition [3] 3% | outcome [5] | outcome [6] | outcome [7] | outcome [8]

Cc1ccc(S(=O)Cc2ccc(Cl)cc2)cc1 (stereo not drawn)
active: growth inhibition [4] 98%
inactive: growth inhibition [1] 5% | inhibition [2] 8% | inhibition [3] -2% | outcome [5] | outcome [6] | outcome [7] | outcome [8]

c1cc(CNCC2CCN(CC3CCCCC3)CC2)cc(-n2ccnc2)c1
active: growth inhibition [1] 99% | growth inhibition [4] 102%
inactive: inhibition [2] 18% | inhibition [3] -1% | outcome [5] | outcome [6] | outcome [7] | outcome [8]

Cc1[nH]c2ccc(-c3ccccc3)cc2c(=O)c1Br
active: growth inhibition [1] 97% | growth inhibition [4] 97%
inactive: inhibition [2] -13% | inhibition [3] 4% | outcome [5] | outcome [6] | outcome [7] | outcome [8]

OC(COc1ccccc1-c1nc2ccccc2o1)CN1CCCN(CCc2ccccc2)CC1 (stereo not drawn)
inactive: growth inhibition [1] 2% | inhibition [2] 39% | inhibition [3] -5% | outcome [5] | outcome [6] | outcome [7] | outcome [8]
active: growth inhibition [4] 97%

Cc1cc(N2CCCC2)nc(Nc2ccc(NC(=O)C(C)(C)C)cc2)n1
active: growth inhibition [4] 95%
inactive: growth inhibition [1] 15% | inhibition [2] 24% | inhibition [3] 2% | outcome [5] | outcome [6] | outcome [7] | outcome [8]

COc1ccccc1CCNc1nc(C)cc(N[C@@H](CC(C)C)C(=O)NCc2cccs2)n1
active: growth inhibition [4] 96%
inactive: growth inhibition [1] 31% | inhibition [2] 20% | inhibition [3] 0% | outcome [5] | outcome [6] | outcome [7] | outcome [8]

COC(=O)C1=CNC=C(C(=O)OC)C1c1ccc(Cl)c([N+](=O)[O-])c1
active: growth inhibition [1] 79% | growth inhibition [4] 93%
inactive: inhibition [2] -1% | inhibition [3] -4% | outcome [5] | outcome [6] | outcome [7] | outcome [8]
